From PubChem BioAssay AID485317 (Broad Institute, 2010)
“And” between values parts separate entries of the source, which are not always exact repeats. Identical values can stand only once. Among all 290,000 compounds or so, about 11,000 (3.8%) were called active.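 How the source made its calls: active means mean replicate inhibition above about 79%, with every replicate also reaching it (limit read from the data); inconclusive means only one of the two criteria met; inactive means mean below limit and not every replicate reaching it.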 Shown is part of a subset that was picked to be rich in actives. Some structures have more than one record in an assay (separate samples or runs), and their calls can disagree.

Biological target: FAD-linked sulfhydryl oxidase ALR (Homo sapiens) (UniProt P55789)
Test: ALR-catalysed DTT oxidation blockers – biochemical, H2O2 detection, HRP-luminol luminescence, single point, primary screen (AID 485317)
Details: purified ALR, stronger effect = higher value, concentration not given here

FAD-linked sulfhydryl oxidase ALR (Homo sapiens), sequence (P55789 whole entry, looked up): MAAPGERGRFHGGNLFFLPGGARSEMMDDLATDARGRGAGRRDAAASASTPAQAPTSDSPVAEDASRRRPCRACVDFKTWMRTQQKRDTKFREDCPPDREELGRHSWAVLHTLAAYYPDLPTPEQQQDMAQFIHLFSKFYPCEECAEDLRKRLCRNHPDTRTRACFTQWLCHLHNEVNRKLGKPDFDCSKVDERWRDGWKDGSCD

Row | SMILES | inhibition
1 | O=C(COC(=O)c1cccnc1Cl)Nc1ccc(S(=O)(=O)N2CCOCC2)cc1 | -2.58% (inactive)
2 | COc1c(O)cc2oc(-c3ccc(O)c(O)c3)cc(=O)c2c1O | 99% (active)
3 | O=C(NNC(=O)c1ccc(Cl)nc1)c1ccc(Br)cc1 | -1.29% (inactive)
4 | COc1ccc(CCNC(=O)COC(=O)c2cnc(Cl)c(Cl)c2)cc1 | -2.44% (inactive)
5 | Fc1cccc(Cl)c1CSc1ccc(-c2ccco2)nn1 | 98.3% (active)
6 | S=C(Nc1ccc(Br)cc1Cl)NC1CCN(Cc2ccccc2)CC1 | -0.861% (inactive)
7 | CCOC(=O)C1=C(COC(=O)[C@H](C)NS(=O)(=O)c2ccccc2F)NC(=O)NC1C (stereo partly drawn) | -1.62% (inactive)
8 | O=C1N[C@H](Cc2c[nH]c3ccccc23)COC(=O)[C@H](Cc2ccc(F)cc2)C/C=C\C[C@H]1CC(=O)N(CCO)Cc1ccccc1 | -0.125% (inactive)
9 | CCOc1ccc(-n2c(SC(C)C(=O)OC)nc3c(c2=O)SCC3)cc1 (stereo not drawn) | -1.69% (inactive)
10 | Cc1cc(C)cc(N)c1 | 8.46% (inactive)
11 | COc1ccc(C(=O)NCC(=O)N/N=C/c2ccc([N+](=O)[O-])s2)cc1OC | -29.5% (inactive)
12 | COc1ccc(-c2nc(CS(=O)CC(=O)NCc3ccccc3)c(C)o2)cc1OC (stereo not drawn) | 98.9% (active)
13 | Cc1cc(/C=N/n2cnnc2)c(C)n1-c1cccc(C(=O)O)c1 | 2.1% (inactive)
14 | CC(=O)Nc1cccc(-c2csc(Nc3cccc(C)n3)n2)c1 | -4.7% (inactive)
15 | CCCCN1C(=O)/C(=C2/C=CC=CN2C)SC1=S | 99% (active)
16 | O=C(Cn1c[n+](CC(=O)c2ccc([N+](=O)[O-])cc2)cn1)c1ccc([N+](=O)[O-])cc1 | -22% (inactive) and 98.8% (active)
17 | Cc1ccc(C(=O)Nc2ccccc2-c2ccccc2)cc1S(=O)(=O)Nc1ccccc1 | -2.08% (inactive)
18 | COc1ccccc1-n1ccnc1SCC(=O)NC(C)(C)C | 17.9% (inactive)
19 | CCOC(=O)CSc1nc(C)cc2c1C(=O)OC2 | -5.37% (inactive)
20 | O=C(O)c1cccc(NC(=O)c2cc(-c3cccc(Cl)c3)nc3ccccc23)c1 | 98.6% (active)
21 | CC(C)Oc1ccc(C(=O)NCC(=O)Nc2ccc3c(c2)CCC3)cc1 | 1.47% (inactive)
22 | Cc1ccc(S(=O)(=O)NC(C)C(=O)NCc2ccc(Cl)cc2)cc1 (stereo not drawn) | 10.6% (inactive)

Row | SMILES | inhibition
23 | Cc1cc(=O)oc2c(C)c(OC(C)C(=O)NC3CCN(Cc4ccccc4)CC3)ccc12 (stereo not drawn) | 2.88% (inactive)
24 | C=CCn1c(=S)[nH]c2scc(-c3ccco3)c2c1=O | 98.3% (active)
25 | CCOc1ccc(C(=O)CCC(=O)NC2=NCCS2)cc1 | 2.64% (inactive)
26 | COc1cc(OC)cc(-c2c(-c3ccc(F)cc3)c3cc(-c4ccc5cc[nH]c5c4)ccc3n2C)c1 | 0.122% (inactive)
27 | Cn1cnnc1SCC(=O)Nc1ccc(N2CCOCC2)cc1 | 95.8% (active)
28 | COc1ccc(N2CCN(C(=O)/C(C#N)=C/c3ccccc3)CC2)cc1 | 33.6% (inactive)
29 | CCN(CC)c1ccc(NC(=O)C2CCC(CNc3c(N4CCCC4)c(=O)c3=O)CC2)c(C)c1 (stereo not drawn) | 99.4% (active)
30 | CC1CCCCC1NC(=O)Cn1c(=O)cnc2ccccc21 (stereo not drawn) | -5.91% (inactive)
31 | NS(=O)(=O)c1ccc(CCNC(=O)COC(=O)COc2cccc(C(F)(F)F)c2)cc1 | -3.46% (inactive)
32 | Cc1ccc(Cn2ccc(NC(=O)C3C4CCC(C4)C3C(=O)O)n2)cc1 (stereo not drawn) | 1.86% (inactive)
33 | CCOC(=O)NN1C(=O)c2ccccc2NC1c1cccc(O)c1 (stereo not drawn) | -18.3% (inactive)
34 | COc1ccc(NS(=O)(=O)c2ccc(NC(C)=O)cc2)cc1OC | -18.8% (inactive)
35 | COc1cccc(N(CC(=O)N2CCc3ccccc3C2)S(C)(=O)=O)c1 | -14.9% (inactive)
36 | COc1ccc(Cl)cc1NS(=O)(=O)c1cccc(C(=O)NC2CCC(O)CC2)c1 (stereo not drawn) | -6.32% (inactive)
37 | COc1ccc(NCc2nnc(SCc3ccccc3)n2-c2ccc(OC)cc2)cc1 | 91.9% (active)
38 | Cc1ccc(N2C(=O)C3C(c4ccccc4)(C2=O)C3(c2ccccc2)c2ccccc2)cc1 (stereo not drawn) | -4.39% (inactive)
39 | CC(C)(C)Nc1c(-c2cccs2)nc2ccccn12 | 98.7% (active)
40 | CCc1noc(C)c1C(=O)Oc1ccc(N(C)S(=O)(=O)c2ccc(C)c(C)c2)cc1 | 22.1% (inactive)
41 | COc1ccc(Cc2nnc(SCC(=O)Nc3ccc(C)c(Cl)c3)[nH]c2=O)cc1 | -4.08% (inactive)
42 | COc1ccc(Cn2c(=S)[nH]c3cc(C(=O)N4CCCCC4)ccc3c2=O)cc1 | 9.27% (inactive)
43 | CCOC(=O)Cc1ncccc1C(=O)Nc1ccc(OC)cc1 | 10.7% (inactive)
44 | COc1ccc(Br)cc1/C=N/Nc1ccc(Cl)c(C(=O)O)c1 | 96.9% (active)

Row | SMILES | inhibition
45 | COC(=O)c1ccccc1NC(=S)NC(=O)c1ccccc1F | 97.1% (active)
46 | COc1cccc(NC(=O)COC(=O)c2ccc3ccccc3n2)c1 | -1.64% (inactive)
47 | Cc1ccc(NC(=O)CSCC(=O)NC2CCCCC2)cc1 | -3.3% (inactive)
48 | COc1cc(C(=O)NCC(c2ccco2)N2CCCC2)ccc1OCc1ccccc1 (stereo not drawn) | -2.39% (inactive)
49 | CCS(=O)(=O)N1Cc2ccccc2CC1C(=O)Nc1nc2ccc(F)cc2s1 (stereo not drawn) | 97.9% (active)
50 | CC/C(O)=N\S(=O)(=O)c1ccc(N=NN(C)C)cc1 | -19.2% (inactive)
51 | Cc1ccc(-n2[nH]c(C)c(/C=N/NC(=O)c3cccc([N+](=O)[O-])c3)c2=O)cc1C | 97% (active)
52 | CC(OC(=O)c1ccc(Cl)cc1O)C(=O)NCCC1=CCCCC1 (stereo not drawn) | -2.95% (inactive)
53 | O=C(Nc1cccc(NC(=O)N2CCN(c3ccccc3)CC2)c1)N1CCN(c2ccccc2)CC1 | -1.81% (inactive)
54 | CCC(CO)Oc1cc(NC(=O)c2ccc(Cl)cc2)c2ncn(C(C)C)c2c1 (stereo not drawn) | -2.2% (inactive)
55 | Cc1cc(-c2nnc(SCC(=O)Nc3ccc(F)cc3)n2N)n[nH]1 | -1.02% (inactive)
56 | Cc1ccc(CCC(=O)Nc2ncc(Cc3cc(Cl)ccc3Cl)s2)o1 | 53.6% (inactive)
57 | COc1ccccc1-c1c(C#N)c(N)nc2c1CCC2 | 0.706% (inactive)
58 | Cc1ccc(S(=O)(=O)N2CCN(C)CC2)cc1 | -6.86% (inactive)
59 | O=C(NC(=O)c1ccccc1)NC(=O)c1ccccc1 | 0.464% (inactive)
60 | O=C(COc1ccccc1F)Nc1nc(-c2ccccn2)cs1 | -5.87% (inactive)
61 | O=C(NCCC1CCCCN1S(=O)(=O)c1ccccc1)C(=O)NCC1CCCO1 (stereo not drawn) | -4.14% (inactive)
62 | CC1(C)CC(=O)C=C(c2ccc(Cl)c(C(F)(F)F)c2)C1 | 3.75% (inactive)
63 | CCOc1ccc(CCNC(=O)C2=C(C)C(=O)OC23CCC(C)CC3)cc1OCC (stereo not drawn) | -1.93% (inactive)
64 | Cc1ccccc1N1CC(C(=O)Nc2ccc3c(c2)OCO3)CC1=O (stereo not drawn) | -35.2% (inactive)
65 | C=CCOc1ccc(/C=N/NC(=O)C(C)Sc2ccccn2)cc1OCC (stereo not drawn) | -4.04% (inactive)
66 | CC1CN(C(=O)c2cc(COc3c(F)cccc3F)on2)CCN1C (stereo not drawn) | -3.41% (inactive)

Row | SMILES | inhibition
67 | COc1ccc(CNC(=O)CNC(=O)c2sc3ccccc3c2Cl)cc1OC | -4.54% (inactive)
68 | C/C(CC(=O)Nc1ccc(N(C)C)cc1)=N\NC(=O)c1ccccc1F | 87.2% (active)
69 | CC1(C)CC(=O)C=C(c2ccc3ncccc3c2)C1 | -1.35% (inactive)
70 | Cc1ccc(NC(=O)C2CCC(C(C)(C)C)CC2)cc1S(=O)(=O)N1CCOCC1 (stereo not drawn) | -0.467% (inactive)
71 | COc1ccccc1-c1nnc(-c2ccc(F)cc2)o1 | 2.91% (inactive)
72 | N#Cc1cccc(Nc2c3c(nc4ccccc24)CCCC3)c1 | -9.75% (inactive)
73 | C=CCn1c(SCc2csc(C)n2)nc2scc(-c3ccc(C)o3)c2c1=O | 16.6% (inactive)
74 | CCOC(=O)N1CCN(C(=O)c2ccc(S(=O)(=O)c3ccc(C)cc3)c(NC(C)=O)c2)CC1 | 4.26% (inactive)
75 | CCc1ccc(OC(C)C(=O)Nc2ccc(S(=O)(=O)Nc3cc(C)on3)cc2)cc1 (stereo not drawn) | 9.12% (inactive)
76 | O=C(C1Cc2ccccc2CN1C(=O)c1ccco1)N1CCN(c2ccccc2)CC1 (stereo not drawn) | 50.3% (inactive)
77 | O=C(NCCCN1CCOCC1)c1ccccc1NS(=O)(=O)c1ccc(Br)cc1 | -9.12% (inactive)
78 | CCCOc1ccc(Cn2ccnc2)cc1[N+](=O)[O-] | -2.35% (inactive)
79 | CC1CCN(C(=O)/C(=C\c2ccccc2)NC(=O)c2ccccc2)CC1 | 8.11% (inactive)
80 | COc1cc(OC)cc(-c2nc3nc(C)c(CCC(=O)NCc4ccco4)c(C)n3n2)c1 | 0.656% (inactive)
81 | O=C(Nc1ccccc1-c1nc2ccccc2[nH]c1=O)c1cccs1 | 1.37% (inactive)
82 | CC(C)(C)NS(=O)(=O)NC(=O)C1=C(N2CCCC2)COC1=O | 2.74% (inactive)
83 | C=CCn1c(SCC(=O)NCCCO)nc2sc3c(c2c1=O)CCC3 | -4.11% (inactive)
84 | COc1ccc(C(=O)N2CCC(C(=O)Nc3ccc(C)cc3)CC2)cc1 | -30.7% (inactive)
85 | COc1ccc(-c2nc(CS(=O)CC(=O)N3CCc4ccccc4C3)c(C)o2)cc1 (stereo not drawn) | 99% (active)
86 | O=C(c1ccc(Cl)nc1)N1CCN(S(=O)(=O)c2ccc3c(c2)OCCO3)CC1 | 0.752% (inactive)
87 | Cc1ccc(Cc2nnc(SCC(=O)Nc3ccccc3C)[nH]c2=O)cc1 | -2.8% (inactive)
88 | COc1ccc(-c2ccc(CCC(=O)O)n2-c2ccc(O)cc2)cc1 | 95.3% (active)
